The list is not random: actives were taken first. Their share in the collection is about 1%.
sEH activator = soluble epoxide hydrolase activators, primary screen, biochemical, human sEH | activation, % at 2 µM | hit rate 0.04% among 91,000 | AID 717, 2007 | Bifunctional epoxide hydrolase 2 (Homo sapiens), P34913 | purified human sEH enzymatic activity, activator screen; in the data active = activation above about 37%
Target sequence (P34913 whole entry, looked up): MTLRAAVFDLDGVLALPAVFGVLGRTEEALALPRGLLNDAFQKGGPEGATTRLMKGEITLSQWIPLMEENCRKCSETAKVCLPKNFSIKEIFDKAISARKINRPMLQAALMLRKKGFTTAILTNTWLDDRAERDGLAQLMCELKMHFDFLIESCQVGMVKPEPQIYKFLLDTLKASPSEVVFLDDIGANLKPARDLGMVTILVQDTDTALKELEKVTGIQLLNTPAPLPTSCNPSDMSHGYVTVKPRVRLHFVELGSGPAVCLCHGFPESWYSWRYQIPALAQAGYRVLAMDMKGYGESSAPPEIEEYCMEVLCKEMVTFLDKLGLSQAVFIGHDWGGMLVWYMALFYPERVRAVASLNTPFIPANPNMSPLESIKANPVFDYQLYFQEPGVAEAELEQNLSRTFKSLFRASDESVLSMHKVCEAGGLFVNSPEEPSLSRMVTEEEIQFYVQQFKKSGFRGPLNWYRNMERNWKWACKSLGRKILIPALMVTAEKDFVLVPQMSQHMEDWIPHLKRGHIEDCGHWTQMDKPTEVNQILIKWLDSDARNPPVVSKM
sEH inh = soluble epoxide hydrolase inhibitors, primary screen, biochemical, human sEH | Bifunctional epoxide hydrolase 2 (Homo sapiens), P34913 | inhibition, % at 2 µM | AID 707, 2007 | hit rate 0.34% among 91,000 | recombinant human sEH enzymatic activity assay; in the data active = inhibition above about 80%
Phagocytosis inh = inhibitors of macrophage phagocytosis, primary screen, imaging, J774A.1 cells, IgG beads. inhibition, % at 5 µM. J774A.1 macrophage IgG-bead phagocytosis. AID 1029, 2008. hit rate 0.07% among 110,000;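 active = inhibition above the mean of the plate negative controls plus 5 SD, cut at about 13% in these data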;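 also: phagocytic index as fraction of beads internalized from green versus red external bead signal; plate controls were DMSO negative control for no effect and cytochalasin-D positive control for full effect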
MRP reversal = reversal of MRP1-mediated doxorubicin resistance, primary screen, H69AR cells, doxorubicin co-treatment. differential viability (reversal), % at 10 µM. hit rate 0.04% among 85,000. H69AR cells + 2 uM doxorubicin, CellTiter-Glo, 72 h;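 active = viability drop by adding the cancer drug above about 55%, with treated viability meeting a 40% cutoff, limit read from the data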;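 also: viability without doxorubicin minus viability with 2 µM doxorubicin for each compound; larger differential means the compound sensitizes cells more to doxorubicin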
sdo1 growth = growth rescue of sdo1-depleted yeast, primary screen, S. cerevisiae, bone marrow failure model | S. cerevisiae sdo1-depleted JHY4D growth rescue, OD600 30 h; hits give high values; pdr5 snq2 efflux-pump mutant strain | z-score at 10 µM | hit rate 0.21% among 140,000 | AID 817, 2007;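 active = z-score above 3 at both the 24 hr and the 30 hr optical density reads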;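 also: z-score against mean and SD of all compound wells on the same plate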
MRP1 act = H69AR viability gain despite doxorubicin, primary screen, MRP-1 activator project, H69AR cells, CellTiter-Glo; viability rescue; viability increase, % at 10 µM; hit rate 0.61% among 140,000; AID 799, 2007;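 active = viability gain under doxorubicin at or above a set limit, the compound median plus 3 SD, cut at about 4.7% in these data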;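 also: MRP-1 overexpressing cells given doxorubicin 25 µM after compound pretreatment; 18-22 h compound pretreatment then 72 h with doxorubicin before readout; 0% = doxorubicin-only wells and 100% = vehicle-treated cells without doxorubicin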
SDO1 rescue DR = SDO1-depleted yeast growth rescue, concentration-response, diseases of bone marrow failure, JHY4D, OD600; shares compounds with sdo1 growth; S. cerevisiae JHY4D (SDO1-depleted) growth rescue, 30 h; hits give high values; efflux-deficient strain, SNQ2 and PDR5 mutated; OD recovery (test concentration not listed); hit rate 44% among 440;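 active = yeast growth recovered at 30 hours, either rising with dose fitted slope above 0.001 or with average optical density gain above 0.07, some results past the limit were not filed as active; inactive = growth falling with dose or no effect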;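 also: gain in OD600 from 0 h to 30 h averaged across all seven doses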
Active calls of the source: *; / = not tested or not shown.

SMILES	sEH activator	sEH inh	Phagocytosis inh	MRP reversal	sdo1 growth	MRP1 act	SDO1 rescue DR
COc1ccc(C(O)c2nc3ccccc3s2)cc1 (stereo unspecified)	3.9	-4.1	-0.3	-15.9	10.2*	-1.2	0.0532
Cc1cc(NC(=O)c2cccs2)n(-c2ccccc2)n1	-24.3	23.3	3.4	3.3	3.47*	-1.1	0.0834*
CCOc1ccc(NC(=O)N2CCC(C(N)=O)(N3CCCCC3)CC2)cc1	-13.4	15.8	/	/	13.1*	-0.3	0.0655
CCn1c(SCC(=O)NC(=O)Nc2ccc3c(c2)OCCO3)nnc1-c1cccs1	-55.1	55.3	0.8	-11.7	0.29	-1.0	/
CCn1cc(/C=N/NC(=O)c2ccc(C#N)cc2F)c2ccccc21	9.1	-7.1	-0.4	/	0.9	0.5	/
O=C(Nc1ccc(Cl)c([N+](=O)[O-])c1)C(Sc1ccccc1)c1ccccc1 (stereo unspecified)	/	/	-7.9	/	-1.63	-4.5	/
O=C(CCC(=O)Nc1ccccc1Cl)N/N=C1\CCCc2ccccc21	/	/	-2.5	/	12.6*	-2.6	0.0832*
C=CCN=C(C)C1=C(O)C(C)OC1=O (stereo unspecified)	/	/	-4.2	/	14.2*	3.9	0.0967*
CCC1/C(=N\O)CC(c2ccco2)NC1c1ccco1 (stereo unspecified)	-12.4	14.9	/	/	1.58	-3.3	/
COC(=O)c1nc2cc(C)ccn2c1F	/	/	-0.4	/	-0.02	-0.1	/
O=C(NC(=S)NCc1ccccc1)c1ccccc1F	-5.8	5.0	-0.1	/	-0.8	-3.3	/
Cc1noc(NS(=O)(=O)c2ccc(NC(=O)C34CC5CC(C3)CC(n3cnc(Cl)n3)(C5)C4)cc2)c1C	/	/	-1.3	/	1.91	0.5	/
CC(=O)c1cnn(-c2cc(Oc3cccc(C)c3)ncn2)c1C	-10.9	12.6	3.7	/	6.88*	1.0	0.0502
COc1ccc(-c2noc(CCC(=O)Nc3cccc(C)c3)n2)cc1	-4.8	6.3	0.7	8.0	0.05	-0.1	/
CCc1ccc(S(=O)(=O)NCc2csc(-c3ccccc3)n2)s1	/	/	-1.9	-8.1	-0.77	-2.4	/
O=C(c1cccc2ccccc12)N1CCC(N2CCN(c3ccccc3)CC2)CC1	-9.8	9.8	/	/	0.29	-1.4	/
COc1ccccc1OC(C)C(=O)O (stereo unspecified)	8.1	-10.5	/	/	5.15*	0.3	0.0676
O=[N+]([O-])c1cc(S(=O)(=O)N2CCCC2)ccc1N/N=C/c1cccs1	13.4	-15.6	-0.6	4.7	1.52	-4.0	0.0553
COc1c(/C=N/Nc2ccc([N+](=O)[O-])cc2[N+](=O)[O-])c(C)nn1-c1ccccc1	24.5	-21.0	/	/	2.79	-4.6	0.04
CCC(C)[C@H](NC(=O)NCCCN1CCOCC1)C(=O)OC (stereo partly specified)	9.8	-11.1	0.4	5.2	5.59*	0.5	0.065
CC(C)c1nnc(N2C(=O)c3oc4ccccc4c(=O)c3C2c2ccco2)s1 (stereo unspecified)	-5.7	5.0	/	/	0.72	0.2	0.0768*
CCCCNC(=O)CSc1cc(=O)n(C)c2ccccc12	/	/	-0.3	-5.4	0.06	1.0	/
CCOc1ccc(C2NC(=O)C(C#N)=C(S)N2c2ccc(C)cc2)cc1OC (stereo unspecified)	6.2	-4.7	0.3	13.6	0.72	-1.1	/
COc1ccc(-c2cc(=O)oc3cc(OCC(C)=O)ccc23)cc1	/	/	1.3	/	-0.09	-0.7	/
COc1cccc(NC(=O)Nc2ccc3c(c2)nnn3C)c1	-8.9	8.8	/	-0.1	0.2	0.2	0.0788*
SMILES	sEH activator	sEH inh	Phagocytosis inh	MRP reversal	sdo1 growth	MRP1 act	SDO1 rescue DR
COc1ccc(Cl)cc1NC(=O)CN1CCC(n2nnc3ccccc32)CC1	10.0	-6.2	/	8.8	0.59	-4.9	/
COC(=O)c1ccc(OCC(O)CN(CC(C)C)CC(C)C)cc1 (stereo unspecified)	2.6	-1.9	0.1	11.5	0.65	-1.1	/
Nc1c(N2CCOCC2)cc(Cl)c2nonc12	-4.0	3.5	-0.6	-3.5	5.96*	-1.4	0.0314
Cn1c(=O)[nH]c(=O)c2c1nc(N1CCCC1)n2CCCSc1nnnn1-c1ccccc1	/	/	/	/	2.35	-3.2	0.101
O=C(N=NC(=O)c1ccco1)c1ccc2c(O)n(N3C(=O)c4ccccc4C3=O)c(O)c2c1	/	/	-0.9	/	3.51*	-1.0	0.0749*
CCOc1cc(C(=O)N2CCCC2)cc(OCC)c1OCC	-0.3	5.1	1.7	1.4	1.79	-0.5	0.0418
CCCn1c(O)c(N=NC(=O)c2ccco2)c2ccccc21	/	/	-3.9	/	1.9	-2.9	/
Cn1c(=O)[nH]c(=O)c2c1nc(N1CCCCCC1)n2CCCSc1nnnn1-c1ccccc1	/	/	/	/	-0.75	-4.1	/
c1ccc(-c2ncnc3cc4n(c23)CCC4)cc1	-1.6	2.1	/	1.6	0.23	-1.9	/
COc1ccc(C2=CC(=O)OC3(CCCC3)O2)cc1	5.8	-6.8	-0.3	10.5	-0.24	-0.5	/
Cc1cc(C)cc(NC(=S)NCc2cccn2C)c1	-21.2	23.4	/	-9.0	0.63	-2.8	/
O=C(COC(=O)/C=C/c1ccccc1[N+](=O)[O-])Nc1ccc(OC(F)F)cc1	/	/	-4.9	/	11.3*	0.4	0.067
COC(=O)c1sc(NC(=O)/C=C/c2ccc(C)o2)nc1C	/	/	-8.0	/	0.52	0.6	/
Cc1ccc(C(=O)N(Cc2ccc3c(c2)OCO3)Cc2nc3ccccc3c(=O)[nH]2)cc1	11.3	-17.8	-1.1	-0.6	8.46*	-1.5	0.0905*
COc1ccc2c(-c3cc4ccc(OCc5ccc(F)cc5)cc4oc3=O)cc(=O)oc2c1	/	/	-7.3	/	16.3*	-2.6	0.032
O=C(CSc1nnnn1-c1ccccc1)Nc1nc(-c2ccccc2)ns1	7.7	-4.2	-1.4	2.7	2.03	1.1	0.0706*
CCCCCCCCNC(=O)c1cnccn1	/	/	-1.3	/	9.37*	-2.0	0.0526
Cc1cc(=O)[nH]c(SCC(=O)Nc2nc(-c3ccccc3)c(-c3ccccc3)o2)n1	/	/	-13.4	/	0.76	-0.5	/
CC(C)NC(=O)CSc1nnc(C2CC2)n1-c1ccccc1	5.1	-3.9	-0.3	3.3	-0.69	-1.1	/
CN(CC(=O)Nc1nc2ccccc2s1)S(=O)(=O)c1ccccc1	-8.9	6.7	2.1	/	-0.93	-1.1	/
O=C(CCCc1nc2ccccc2s1)NC(c1ccccc1)c1ccccc1	/	/	-15.3	/	-0.92	-0.6	/
COC(=O)c1ccc2[nH]c(C)cc(=O)c2c1	10.6	-10.1	-0.2	19.2	5.96*	-2.7	0.0388
O=C(Nc1cc([N+](=O)[O-])ccc1Cl)C(Sc1ccccc1)c1ccccc1 (stereo unspecified)	/	/	-12.2	/	11.2*	-2.8	0.0594

High-throughput results as filed in PubChem.
